Results published in PMC7862700, “An all-to-all approach to the identification of sequence-specific readers for epigenetic DNA modifications on cytosine”.

Tests used:
Assay in all cases: DAPPL (digital affinity profiling via proximity ligation, sequencing); 10 mM Tris-HCl pH 7.5, 50 mM NaCl, 1 mM DTT, 4% glycerol, room temperature, 30 min; GST-TFs on glutathione beads, 16-mer random dsDNA library, 0.1% formaldehyde crosslink after washing; high values mean tight binding
Conditions in all cases: protein: recombinant; tags: N-terminal GST; dsDNA, one strand shown
ELK1 = biological target: T1, ELK1 (Homo sapiens, UniProt P19419 1-428)
T1 sequence: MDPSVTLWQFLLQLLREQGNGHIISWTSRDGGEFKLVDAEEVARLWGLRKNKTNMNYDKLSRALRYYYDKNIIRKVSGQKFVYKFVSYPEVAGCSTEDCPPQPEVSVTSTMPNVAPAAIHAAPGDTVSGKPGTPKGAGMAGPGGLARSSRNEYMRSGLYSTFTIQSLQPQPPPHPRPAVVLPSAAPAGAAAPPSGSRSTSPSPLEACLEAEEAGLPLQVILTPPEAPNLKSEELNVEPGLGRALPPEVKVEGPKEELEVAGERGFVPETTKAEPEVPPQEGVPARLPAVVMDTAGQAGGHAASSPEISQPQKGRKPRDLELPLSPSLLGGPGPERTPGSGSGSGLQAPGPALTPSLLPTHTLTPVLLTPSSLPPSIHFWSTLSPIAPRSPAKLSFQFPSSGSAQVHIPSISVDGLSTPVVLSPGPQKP
How it was run: (§1)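 Sequencing on an Illumina NextSeq500 followed washing, crosslinking with 0.1% formaldehyde, proximity ligation (BsaI/T4 ligase, 1 h, 37 °C) and PCR amplification of pools that had been incubated for 30 min at room temperature with 200 nmole of a random double-stranded 16-mer DNA library in Tris/NaCl/DTT/glycerol buffer. Each pool held DNA-barcoded human transcription factors, expressed in yeast as GST fusions and captured on glutathione beads, plus a tag-only sample. Binding signal is a hexamer's read frequency for a factor divided by its frequency in the tag-only sample.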

GABPA = biological target: T2, GABPA (Homo sapiens, UniProt Q06546 1-454)
T2 sequence: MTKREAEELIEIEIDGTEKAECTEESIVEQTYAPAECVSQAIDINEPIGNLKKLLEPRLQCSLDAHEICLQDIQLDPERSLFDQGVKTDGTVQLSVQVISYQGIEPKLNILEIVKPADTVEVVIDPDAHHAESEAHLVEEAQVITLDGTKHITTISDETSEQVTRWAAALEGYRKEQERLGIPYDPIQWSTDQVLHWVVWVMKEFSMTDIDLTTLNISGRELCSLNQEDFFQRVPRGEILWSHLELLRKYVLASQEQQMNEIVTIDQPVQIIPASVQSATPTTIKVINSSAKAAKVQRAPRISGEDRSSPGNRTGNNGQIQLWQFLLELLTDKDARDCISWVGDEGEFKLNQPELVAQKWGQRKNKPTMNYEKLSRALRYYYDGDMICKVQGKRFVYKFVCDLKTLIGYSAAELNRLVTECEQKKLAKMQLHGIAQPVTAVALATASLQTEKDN
How it was run: as §1

ERG = biological target: T3, ERG (Homo sapiens, UniProt P11308 1-479)
T3 sequence: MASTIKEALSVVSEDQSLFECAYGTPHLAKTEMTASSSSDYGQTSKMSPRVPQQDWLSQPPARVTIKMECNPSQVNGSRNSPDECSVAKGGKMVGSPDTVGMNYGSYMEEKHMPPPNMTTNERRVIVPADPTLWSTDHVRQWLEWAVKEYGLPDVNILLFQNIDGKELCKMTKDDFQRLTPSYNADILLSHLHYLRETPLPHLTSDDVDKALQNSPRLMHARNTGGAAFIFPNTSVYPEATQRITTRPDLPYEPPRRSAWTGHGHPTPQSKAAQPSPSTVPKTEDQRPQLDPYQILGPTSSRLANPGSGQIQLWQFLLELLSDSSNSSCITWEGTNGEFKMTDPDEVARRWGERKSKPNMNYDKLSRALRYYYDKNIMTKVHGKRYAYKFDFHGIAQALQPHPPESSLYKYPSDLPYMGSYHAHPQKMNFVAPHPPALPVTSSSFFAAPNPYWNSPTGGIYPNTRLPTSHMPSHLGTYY
How it was run: as §1

ELF1 = ELF1 (Homo sapiens, UniProt P32519 1-619)
Sequence of ELF1 (P32519 whole entry): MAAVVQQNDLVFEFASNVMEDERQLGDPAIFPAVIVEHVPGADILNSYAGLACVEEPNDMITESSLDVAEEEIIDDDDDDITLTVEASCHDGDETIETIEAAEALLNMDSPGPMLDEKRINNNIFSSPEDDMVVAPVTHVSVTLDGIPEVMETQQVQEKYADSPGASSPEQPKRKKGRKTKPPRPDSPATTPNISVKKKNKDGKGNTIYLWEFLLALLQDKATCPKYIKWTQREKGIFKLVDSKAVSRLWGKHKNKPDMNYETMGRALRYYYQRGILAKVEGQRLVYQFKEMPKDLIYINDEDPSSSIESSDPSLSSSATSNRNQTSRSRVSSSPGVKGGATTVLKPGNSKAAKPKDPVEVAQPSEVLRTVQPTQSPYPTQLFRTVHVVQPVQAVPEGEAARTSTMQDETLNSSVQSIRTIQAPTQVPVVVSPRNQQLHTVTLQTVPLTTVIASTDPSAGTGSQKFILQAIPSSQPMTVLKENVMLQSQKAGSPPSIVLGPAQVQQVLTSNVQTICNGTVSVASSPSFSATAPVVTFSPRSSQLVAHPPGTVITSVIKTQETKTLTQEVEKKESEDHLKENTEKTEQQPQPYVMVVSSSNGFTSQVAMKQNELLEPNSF
How it was run: as §1

EHF = biological target: T4, EHF (Homo sapiens, UniProt Q9NZC4 1-300)
T4 sequence: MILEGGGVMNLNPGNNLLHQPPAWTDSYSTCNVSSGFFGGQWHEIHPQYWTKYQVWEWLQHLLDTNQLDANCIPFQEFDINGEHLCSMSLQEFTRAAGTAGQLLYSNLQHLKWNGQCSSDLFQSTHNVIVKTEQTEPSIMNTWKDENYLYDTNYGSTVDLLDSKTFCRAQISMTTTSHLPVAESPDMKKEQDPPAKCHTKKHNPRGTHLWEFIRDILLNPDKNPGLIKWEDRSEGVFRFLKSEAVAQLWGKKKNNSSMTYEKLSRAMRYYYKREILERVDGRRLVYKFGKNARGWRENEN
How it was run: as §1

SPIB = SPIB (Homo sapiens, UniProt Q01892 1-262)
Sequence of SPIB (Q01892 whole entry): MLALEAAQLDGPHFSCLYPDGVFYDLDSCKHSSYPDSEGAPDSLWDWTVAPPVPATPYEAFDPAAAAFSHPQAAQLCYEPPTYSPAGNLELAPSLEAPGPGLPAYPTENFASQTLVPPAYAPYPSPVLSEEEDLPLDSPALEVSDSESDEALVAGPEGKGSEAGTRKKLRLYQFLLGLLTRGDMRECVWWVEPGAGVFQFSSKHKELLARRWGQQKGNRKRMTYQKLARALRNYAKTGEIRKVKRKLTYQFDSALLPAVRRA
How it was run: as §1

ETV5 = ETV5 (Homo sapiens, UniProt P41161 1-510)
Sequence of ETV5 (P41161 whole entry): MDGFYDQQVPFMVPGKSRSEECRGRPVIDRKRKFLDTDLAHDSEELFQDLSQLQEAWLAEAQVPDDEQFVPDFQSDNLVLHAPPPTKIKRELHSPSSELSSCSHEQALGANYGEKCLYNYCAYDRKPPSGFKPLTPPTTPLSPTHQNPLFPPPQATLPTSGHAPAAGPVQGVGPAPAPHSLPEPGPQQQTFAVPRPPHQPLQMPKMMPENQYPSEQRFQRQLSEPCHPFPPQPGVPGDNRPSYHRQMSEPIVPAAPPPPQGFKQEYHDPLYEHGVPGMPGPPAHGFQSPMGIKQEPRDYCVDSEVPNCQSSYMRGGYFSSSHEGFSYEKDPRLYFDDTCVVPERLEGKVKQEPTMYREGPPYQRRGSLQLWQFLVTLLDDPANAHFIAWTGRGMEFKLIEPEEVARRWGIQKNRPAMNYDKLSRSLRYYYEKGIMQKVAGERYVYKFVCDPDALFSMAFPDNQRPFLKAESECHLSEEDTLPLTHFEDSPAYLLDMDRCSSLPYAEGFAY
How it was run: as §1

ELF4 = ELF4 (Homo sapiens, UniProt Q99607 1-663)
Sequence of ELF4 (Q99607 whole entry): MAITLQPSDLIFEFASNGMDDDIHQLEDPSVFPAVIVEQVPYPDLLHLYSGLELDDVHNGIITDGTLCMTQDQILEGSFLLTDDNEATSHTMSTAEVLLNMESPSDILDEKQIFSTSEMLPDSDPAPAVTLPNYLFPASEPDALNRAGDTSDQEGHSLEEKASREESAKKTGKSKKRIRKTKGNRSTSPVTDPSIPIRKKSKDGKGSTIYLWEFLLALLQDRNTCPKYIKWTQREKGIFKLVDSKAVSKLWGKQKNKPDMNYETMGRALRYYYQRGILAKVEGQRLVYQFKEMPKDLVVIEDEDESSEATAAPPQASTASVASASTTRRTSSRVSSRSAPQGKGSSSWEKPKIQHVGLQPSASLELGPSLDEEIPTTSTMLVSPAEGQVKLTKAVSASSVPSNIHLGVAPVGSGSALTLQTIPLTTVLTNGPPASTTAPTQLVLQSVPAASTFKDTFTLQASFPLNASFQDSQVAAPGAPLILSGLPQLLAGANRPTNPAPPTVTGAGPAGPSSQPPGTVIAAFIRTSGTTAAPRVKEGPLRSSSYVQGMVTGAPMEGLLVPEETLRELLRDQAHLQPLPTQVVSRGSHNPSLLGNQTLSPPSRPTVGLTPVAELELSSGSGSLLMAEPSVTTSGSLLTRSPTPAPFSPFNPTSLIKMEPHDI
How it was run: as §1

ELK4 = biological target: T5, ELK4 (Homo sapiens, UniProt P28324-2 1-405)
T5 sequence: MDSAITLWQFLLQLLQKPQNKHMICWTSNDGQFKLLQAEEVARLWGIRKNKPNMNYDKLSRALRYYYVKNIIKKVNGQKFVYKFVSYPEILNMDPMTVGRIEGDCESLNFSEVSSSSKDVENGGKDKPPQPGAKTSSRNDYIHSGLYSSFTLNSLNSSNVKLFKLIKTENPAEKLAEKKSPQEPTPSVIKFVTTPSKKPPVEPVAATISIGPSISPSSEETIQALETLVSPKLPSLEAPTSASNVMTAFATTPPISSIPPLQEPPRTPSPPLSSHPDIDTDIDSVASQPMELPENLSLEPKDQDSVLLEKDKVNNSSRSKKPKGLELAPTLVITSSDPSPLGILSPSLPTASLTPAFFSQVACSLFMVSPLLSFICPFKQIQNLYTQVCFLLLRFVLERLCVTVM
How it was run: as §1

ELF3 = biological target: T6, ELF3 (Homo sapiens, UniProt P78545 1-371)
T6 sequence: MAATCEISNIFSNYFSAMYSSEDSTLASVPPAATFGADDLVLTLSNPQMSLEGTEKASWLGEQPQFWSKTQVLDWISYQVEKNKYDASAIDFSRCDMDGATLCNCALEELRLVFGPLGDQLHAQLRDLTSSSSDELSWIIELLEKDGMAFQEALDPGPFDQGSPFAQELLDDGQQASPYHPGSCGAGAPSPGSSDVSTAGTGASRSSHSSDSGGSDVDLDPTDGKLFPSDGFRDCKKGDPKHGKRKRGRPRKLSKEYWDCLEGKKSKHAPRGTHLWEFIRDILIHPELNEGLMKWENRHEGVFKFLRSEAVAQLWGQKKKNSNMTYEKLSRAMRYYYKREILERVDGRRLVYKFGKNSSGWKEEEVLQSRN
How it was run: as §1

ETV1 = ETV1 (Homo sapiens, UniProt P50549 1-477)
Sequence of ETV1 (P50549 whole entry): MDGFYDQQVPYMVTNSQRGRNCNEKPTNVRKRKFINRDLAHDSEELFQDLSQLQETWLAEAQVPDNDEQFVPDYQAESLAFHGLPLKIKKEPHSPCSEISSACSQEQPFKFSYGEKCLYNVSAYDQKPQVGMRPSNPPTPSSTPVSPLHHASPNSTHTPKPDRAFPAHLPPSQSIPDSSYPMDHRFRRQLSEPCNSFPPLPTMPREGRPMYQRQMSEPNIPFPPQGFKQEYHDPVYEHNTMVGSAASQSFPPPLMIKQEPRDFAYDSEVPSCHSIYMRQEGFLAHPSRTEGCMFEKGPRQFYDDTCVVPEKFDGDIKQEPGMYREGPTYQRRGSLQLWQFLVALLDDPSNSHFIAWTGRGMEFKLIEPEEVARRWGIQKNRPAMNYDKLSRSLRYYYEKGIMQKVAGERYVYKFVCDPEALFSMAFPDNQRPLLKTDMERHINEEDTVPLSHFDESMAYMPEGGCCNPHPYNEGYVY
How it was run: as §1

ERF = biological target: T7, ERF (Homo sapiens, UniProt P50548 1-548)
T7 sequence: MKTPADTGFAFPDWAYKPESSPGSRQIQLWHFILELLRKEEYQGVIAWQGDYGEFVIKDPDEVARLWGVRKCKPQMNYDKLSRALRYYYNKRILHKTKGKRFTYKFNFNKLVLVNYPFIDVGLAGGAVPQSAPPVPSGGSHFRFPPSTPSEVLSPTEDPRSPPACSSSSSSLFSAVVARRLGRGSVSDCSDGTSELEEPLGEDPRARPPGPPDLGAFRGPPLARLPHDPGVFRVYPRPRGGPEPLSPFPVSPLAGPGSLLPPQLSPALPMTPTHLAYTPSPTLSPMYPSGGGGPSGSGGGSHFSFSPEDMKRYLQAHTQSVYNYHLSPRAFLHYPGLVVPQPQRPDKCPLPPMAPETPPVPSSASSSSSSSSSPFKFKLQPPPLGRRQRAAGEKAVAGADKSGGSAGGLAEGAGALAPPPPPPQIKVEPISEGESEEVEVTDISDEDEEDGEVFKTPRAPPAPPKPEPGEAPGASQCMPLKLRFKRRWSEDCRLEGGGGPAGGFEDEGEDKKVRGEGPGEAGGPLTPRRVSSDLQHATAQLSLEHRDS
How it was run: as §1

ETV3L = biological target: T8, ETV3L (Homo sapiens, UniProt Q6ZN32 1-361)
T8 sequence: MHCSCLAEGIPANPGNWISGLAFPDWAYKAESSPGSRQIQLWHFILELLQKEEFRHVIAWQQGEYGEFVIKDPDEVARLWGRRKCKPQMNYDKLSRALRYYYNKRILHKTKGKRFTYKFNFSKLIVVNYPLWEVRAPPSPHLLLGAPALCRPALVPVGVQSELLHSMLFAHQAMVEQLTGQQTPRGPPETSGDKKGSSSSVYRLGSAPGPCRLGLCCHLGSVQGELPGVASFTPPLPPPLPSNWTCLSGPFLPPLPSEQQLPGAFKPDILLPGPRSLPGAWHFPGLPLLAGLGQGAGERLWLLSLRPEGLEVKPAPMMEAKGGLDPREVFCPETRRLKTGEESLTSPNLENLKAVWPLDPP
How it was run: as §1

ETS2 = biological target: T9, ETS2 (Homo sapiens, UniProt P15036 1-469)
T9 sequence: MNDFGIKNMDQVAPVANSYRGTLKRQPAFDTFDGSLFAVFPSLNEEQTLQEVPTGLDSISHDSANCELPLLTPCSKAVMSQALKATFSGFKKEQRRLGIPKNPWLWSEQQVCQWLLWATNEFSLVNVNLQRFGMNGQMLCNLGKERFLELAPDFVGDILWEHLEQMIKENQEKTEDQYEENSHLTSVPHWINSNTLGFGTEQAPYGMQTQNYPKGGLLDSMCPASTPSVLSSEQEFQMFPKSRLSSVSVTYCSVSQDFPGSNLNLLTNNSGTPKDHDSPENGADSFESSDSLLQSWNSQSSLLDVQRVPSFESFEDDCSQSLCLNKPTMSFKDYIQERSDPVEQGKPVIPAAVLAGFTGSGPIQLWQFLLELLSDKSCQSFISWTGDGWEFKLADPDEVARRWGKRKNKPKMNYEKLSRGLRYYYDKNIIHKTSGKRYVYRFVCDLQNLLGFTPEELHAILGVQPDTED
How it was run: as §1

ETV7 = biological target: T10, ETV7 (Homo sapiens, UniProt Q9Y603 1-341)
T10 sequence: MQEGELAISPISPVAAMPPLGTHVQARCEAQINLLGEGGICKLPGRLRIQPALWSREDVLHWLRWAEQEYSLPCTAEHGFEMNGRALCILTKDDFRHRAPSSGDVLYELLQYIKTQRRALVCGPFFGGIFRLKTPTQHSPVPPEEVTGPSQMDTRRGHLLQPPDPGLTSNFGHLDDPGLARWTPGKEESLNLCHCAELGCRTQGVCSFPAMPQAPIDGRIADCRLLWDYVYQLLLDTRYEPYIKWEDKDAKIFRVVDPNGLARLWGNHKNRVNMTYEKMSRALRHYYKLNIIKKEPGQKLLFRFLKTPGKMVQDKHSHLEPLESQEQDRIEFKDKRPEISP
How it was run: as §1

ETV3 = biological target: T11, ETV3 (Homo sapiens, UniProt P41162-2 1-143)
T11 sequence: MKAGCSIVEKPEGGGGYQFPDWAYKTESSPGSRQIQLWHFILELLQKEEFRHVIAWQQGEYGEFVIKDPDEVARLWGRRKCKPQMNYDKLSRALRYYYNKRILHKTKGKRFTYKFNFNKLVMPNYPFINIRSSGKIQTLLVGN
How it was run: as §1

ETV6 = ETV6 (Homo sapiens, UniProt P41212 1-452)
Sequence of ETV6 (P41212 whole entry): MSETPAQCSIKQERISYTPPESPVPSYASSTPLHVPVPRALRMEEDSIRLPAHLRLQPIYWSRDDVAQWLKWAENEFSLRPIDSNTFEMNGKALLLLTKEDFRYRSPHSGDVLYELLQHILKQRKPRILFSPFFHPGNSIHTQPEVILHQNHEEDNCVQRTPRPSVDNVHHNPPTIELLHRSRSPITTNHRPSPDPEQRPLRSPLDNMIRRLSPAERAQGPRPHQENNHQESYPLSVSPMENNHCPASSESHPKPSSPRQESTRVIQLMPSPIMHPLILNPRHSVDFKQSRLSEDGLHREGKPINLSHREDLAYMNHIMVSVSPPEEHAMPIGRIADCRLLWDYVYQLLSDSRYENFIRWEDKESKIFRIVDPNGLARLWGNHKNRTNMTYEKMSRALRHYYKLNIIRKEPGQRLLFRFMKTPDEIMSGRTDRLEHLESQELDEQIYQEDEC
How it was run: as §1

Q: With GTAGCT as the sequence, how does the binding signal (ELK1) read?
A: The binding signal was 1.08 fold enrichment (6-mer frequency, TF over GST control).

Q: And the binding signal (GABPA)?
A: Its binding signal is 1.12 fold enrichment (6-mer frequency, TF over GST control).

Q: And the binding signal (ERG)?
A: Its binding signal is 1.05 fold enrichment (6-mer frequency, TF over GST control).

Q: What about the binding signal (ELF1) of the same sequence?
A: The binding signal was 1.06 fold enrichment (6-mer frequency, TF over GST control).

Q: And the binding signal (EHF)?
A: Its binding signal is 1.12 fold enrichment (6-mer frequency, TF over GST control).

Q: And the binding signal (SPIB)?
A: Its binding signal is 1.18 fold enrichment (6-mer frequency, TF over GST control).

Q: What about the binding signal (ETV5) of the same sequence?
A: The binding signal was 1.14 fold enrichment (6-mer frequency, TF over GST control).

Q: What about the binding signal (ELF4) of the same sequence?
A: The binding signal was 1.1 fold enrichment (6-mer frequency, TF over GST control).

Q: What about the binding signal (ELK4) of the same sequence?
A: Its binding signal is 1.17 fold enrichment (6-mer frequency, TF over GST control).

Q: What about the binding signal (ELF3) of the same sequence?
A: Its binding signal is 1.18 fold enrichment (6-mer frequency, TF over GST control).

Q: And the binding signal (ETV1)?
A: The binding signal was 1.13 fold enrichment (6-mer frequency, TF over GST control).

Q: And the binding signal (ERF)?
A: Its binding signal is 1.1 fold enrichment (6-mer frequency, TF over GST control).

Q: And the binding signal (ETV3L)?
A: The binding signal was 1.08 fold enrichment (6-mer frequency, TF over GST control).

Q: What about the binding signal (ETS2) of the same sequence?
A: The binding signal was 1.13 fold enrichment (6-mer frequency, TF over GST control).

Q: And the binding signal (ETV7)?
A: Its binding signal is 1.12 fold enrichment (6-mer frequency, TF over GST control).

Q: And the binding signal (ETV3)?
A: The binding signal was 1.09 fold enrichment (6-mer frequency, TF over GST control).

Q: And the binding signal (ETV6)?
A: The binding signal was 1.06 fold enrichment (6-mer frequency, TF over GST control).
